Screening results from PubChem BioAssay.
A selection: hits, their analogues and other compounds. The true share with any hit is near 4.1%.
aSyn 5UTR inh: 5' untranslated region of α-synuclein, MLPCN primary screen. 300,000 compounds, 0.82% hits. inhibition, % (tested at 7.5 µM). AID 1813. alpha-synuclein 5'UTR reporter, inhibitor activity; in the data active = inhibition above about 60%; inconclusive = no clear call, values can overlap the other calls;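 also: H4 neuroglioblastoma cells stably carrying SNCA 5'UTR luciferase fusion; 0% = DMSO wells and 100% = positive control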
Mdm2 MdmX PPI: human Mdm2/MdmX binding inhibition | SaOS-2 split-luciferase Mdm2/MdmX complementation, luminescence | 330,000 compounds, 3% hits | inhibition, % at 8 µM | AID 485346 | O15151+Q00987;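 active = inhibition of at least 50% at 8 µM in the primary screen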
CSC inhib: blocks cancer stem cells. 300,000 compounds, 1.1% hits. cancer stem cell-like cells viability, luminescence. inhibition, % at 7.5 µM; in the data active = inhibition above about 75%; inconclusive = no clear call, values can overlap the other calls; tested in HMLE shEcad cells
Beta cell apopt: beta cell apoptosis inhibition | INS-1E cytokine-induced death, ATP luminescence, 48 h; percent of positive-control rescue, neutral wells zero | protection from apoptosis, % (concentration not given with the values) | 300,000 compounds, 0.8% hits | AID 435005;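 active = Every replicate reaches about 75%, or at least half do and their mean reaches it too, limit read from the data; inconclusive = At least half of replicates reach the limit but their mean does not; inactive = Under half of replicates reach the limit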;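 also: 0% = cytokine-treated negative control wells and 100% = positive control rescue; higher means more ATP so stronger rescue from cytokine killing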
A1 inh: inhibitors of the anti-apoptotic protein A1, read as caspase activation | caspase activation, % (test concentration not listed) | MEF A1-2A-BIM cells, Caspase-Glo 3/7 luminescence, 3 h; percent of clofoctol response, vehicle zero | 330,000 compounds, 0.066% hits;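 active = over half of replicate activation scores above 10%, or exactly half above 10 with the replicate mean above 10; inconclusive = replicate mean below 10 yet half the replicates above 10; inactive = over half of replicates below 10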
* = called active by the depositor.

Results for CCN=C1S/C(=C\c2ccc(O)c(OCC)c2)C(=O)N1CC ?
aSyn 5UTR inh: 68*; Mdm2 MdmX PPI: 0; CSC inhib: 66; Beta cell apopt: -1; A1 inh: 0

Results for Cc1ccc(N=Nc2ccc(O)c3ncccc23)cc1 ?
aSyn 5UTR inh: 86*; CSC inhib: 99*; Beta cell apopt: 102*; A1 inh: -1

How did CCN(CC)CCOC(=O)c1ccc(N/C=C(/C#N)c2nc(-c3ccc(OC)cc3)cs2)cc1 do in these assays?
aSyn 5UTR inh: 14; Mdm2 MdmX PPI: 17; CSC inhib: 9; Beta cell apopt: 9; A1 inh: 0

How did COc1ccc(C)cc1Nc1n[n+](C)c(-c2c3ccccc3cc3ccccc23)s1 do in these assays?
aSyn 5UTR inh: -16; Mdm2 MdmX PPI: -1; CSC inhib: -2; Beta cell apopt: -2; A1 inh: -3

How did O=C(O)c1cccc(Nc2ncnc3ccc(Br)cc23)c1 do in these assays?
aSyn 5UTR inh: -30; Mdm2 MdmX PPI: -17; CSC inhib: -10; Beta cell apopt: -3; A1 inh: 0

How did C/C(=N/NC(=O)c1cc(C2CC2)[nH]n1)c1cccs1 do in these assays?
aSyn 5UTR inh: 84*; Mdm2 MdmX PPI: -36; CSC inhib: 14; A1 inh: -8

Results for COc1ccccc1OCCCCOc1ccccc1C(C)=O ?
aSyn 5UTR inh: 21; Mdm2 MdmX PPI: 26; CSC inhib: 8; Beta cell apopt: 100*; A1 inh: -1

How did COc1cc(NC(=O)c2c(OC)cccc2OC)ccc1NC(=O)c1cc2ccccc2o1 do in these assays?
aSyn 5UTR inh: -205; Mdm2 MdmX PPI: -18; CSC inhib: -7; Beta cell apopt: 2; A1 inh: 0

How did Cc1ccc(NC(=O)c2ccc(Cl)c(N3C(=O)C=CC3=O)c2)cc1 do in these assays?
aSyn 5UTR inh: -25; Mdm2 MdmX PPI: -2; CSC inhib: 79*; Beta cell apopt: -6; A1 inh: 4

Results for COc1ccc(C2C3=C(Nc4ncnn42)c2ccccc2CCC3)cc1 (stereo not drawn) ?
aSyn 5UTR inh: 27; Mdm2 MdmX PPI: 13; CSC inhib: 9; Beta cell apopt: 4; A1 inh: 0

What do the screens show for `Cc1nn2c(=O)cc(CSCC(=O)Nc3ccccc3Cl)nc2s1`?
aSyn 5UTR inh: -20; Mdm2 MdmX PPI: -34

What do the screens show for `CC(COc1ccccc1Cc1ccccc1)N1CCCCC1` (stereo not drawn)?
aSyn 5UTR inh: -32; Mdm2 MdmX PPI: 28; CSC inhib: 18; A1 inh: -1

How did CCn1c(=O)c([N+](=O)[O-])c(N2CCN(Cc3ccc4c(c3)OCO4)CC2)c2ccccc21 do in these assays?
aSyn 5UTR inh: 2; Mdm2 MdmX PPI: 16; CSC inhib: -4; Beta cell apopt: 129*; A1 inh: 0

What do the screens show for `Cn1c(/C=N/Nc2nc3ccccc3[nH]2)nc2ccccc21`?
aSyn 5UTR inh: -188; Mdm2 MdmX PPI: -132; CSC inhib: 33; Beta cell apopt: 18; A1 inh: -5

Results for O=C(N/N=C/c1cc([N+](=O)[O-])ccc1O)c1c[nH]c2ccccc12 ?
aSyn 5UTR inh: -9; Mdm2 MdmX PPI: 3; CSC inhib: inconclusive; Beta cell apopt: 78*; A1 inh: -1

How did O=C(CNc1cccc([N+](=O)[O-])c1)N/N=C/c1ccc([N+](=O)[O-])o1 do in these assays?
aSyn 5UTR inh: -10; Mdm2 MdmX PPI: 3; CSC inhib: 0; Beta cell apopt: 93*; A1 inh: -1

Results for COc1ccc(-c2csc(Nc3ccc(S(N)(=O)=O)cc3)n2)cc1OC ?
aSyn 5UTR inh: 62*; Mdm2 MdmX PPI: 28; CSC inhib: 17; Beta cell apopt: 7; A1 inh: 1

What do the screens show for `COc1cc2c(cc1NC(=O)CSc1nc3ccccc3[nH]1)oc1ccccc12`?
aSyn 5UTR inh: 10; Mdm2 MdmX PPI: 14; CSC inhib: 80*; Beta cell apopt: 9; A1 inh: 1

How did COc1ccccc1OCCNC(=O)C1CC(=O)N(c2ccc3c(c2)OCCO3)C1 (stereo not drawn) do in these assays?
aSyn 5UTR inh: 1; Mdm2 MdmX PPI: 21; CSC inhib: -7; Beta cell apopt: -5; A1 inh: 0

How did O=C(N/N=C/c1ccc(Cl)cc1)c1sccc1OCc1ccc(F)cc1 do in these assays?
aSyn 5UTR inh: 73*; Mdm2 MdmX PPI: 44; Beta cell apopt: 20; A1 inh: 0

What do the screens show for `COc1ccc(OC)c(NC(=O)CSc2nncc(=O)n2N)c1`?
aSyn 5UTR inh: -1; Mdm2 MdmX PPI: 4; CSC inhib: -9; Beta cell apopt: -4; A1 inh: 0

How did Cc1ccc(C)c(OCC(=O)Nc2c[nH]c(=O)[nH]c2=O)c1 do in these assays?
aSyn 5UTR inh: 81*; Mdm2 MdmX PPI: 21; CSC inhib: -7; Beta cell apopt: -1; A1 inh: 0

What do the screens show for `CC(C)CNC(=O)COC(=O)c1c2c(nc3ccccc13)/C(=C/c1cccs1)CC2`?
aSyn 5UTR inh: -110; CSC inhib: 52; Beta cell apopt: 78*; A1 inh: -1

How did COc1cc(C(=O)NC2CCCc3ccccc32)cc(OC)c1C (stereo not drawn) do in these assays?
aSyn 5UTR inh: 52; Mdm2 MdmX PPI: 24; CSC inhib: -1; A1 inh: 1

How did CC(=O)NCCc1c[nH]c2ccc(O)cc12 do in these assays?
aSyn 5UTR inh: -30; Mdm2 MdmX PPI: 20; CSC inhib: 12; Beta cell apopt: -7; A1 inh: 0

What do the screens show for `O=C1CCCc2c1[nH]c1ccc(Cl)cc21`?
aSyn 5UTR inh: 63*; Mdm2 MdmX PPI: 31; CSC inhib: -12; Beta cell apopt: 1; A1 inh: 0

What do the screens show for `CCN(c1ccccc1)c1nc(C#N)nc(N(CC)c2ccccc2)n1`?
aSyn 5UTR inh: -10; Mdm2 MdmX PPI: 37; CSC inhib: 90*; Beta cell apopt: -3; A1 inh: 0

How did Cc1ccc2c3c(cccc13)-c1ccccc1C2=O do in these assays?
aSyn 5UTR inh: -111; Mdm2 MdmX PPI: -57; CSC inhib: 11; Beta cell apopt: 5; A1 inh: 1

Results for CC(NC(=O)CN(Cc1ccccc1)S(=O)(=O)c1ccccc1)c1cccnc1 (stereo not drawn) ?
Mdm2 MdmX PPI: -4; CSC inhib: -5; Beta cell apopt: 0; A1 inh: 0

What do the screens show for `N/C(=N\OC(=O)c1ccccc1Cl)c1ccc(Cl)cc1`?
aSyn 5UTR inh: -44; Mdm2 MdmX PPI: -31; CSC inhib: 4; Beta cell apopt: -2; A1 inh: -6

What do the screens show for `Cc1ccc(NC2=C(Cl)C(=O)OC2OC(C)C)c(C)c1` (stereo not drawn)?
aSyn 5UTR inh: 69*; Mdm2 MdmX PPI: 5; CSC inhib: -6; Beta cell apopt: -10; A1 inh: -2

How did Cc1ccc(OCC(=O)N2CCN(C(=O)Cc3ccccc3)CC2)cc1 do in these assays?
aSyn 5UTR inh: 12; Mdm2 MdmX PPI: 10; CSC inhib: -2; Beta cell apopt: -7; A1 inh: 2
